The campaign covered roughly 290,000 compounds. About 2,600 (0.9%) were called active. The list comes from a sample in which actives are over-represented; it also holds similar structures and randomly drawn compounds. A number with no mark means an inactive call.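 How the source made its calls: active means inhibition above the mean of all tested compounds plus 3 SD, cutoff set per screening run (cut at about 7.5% in these data); inactive means the rest.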
The molecules below were run on VIM-2 metallo-beta-lactamase (Pseudomonas aeruginosa) (assay: VIM-2 metallo-beta-lactamase inhibitors, primary screen, biochemical, epi-absorbance readout, Pseudomonas aeruginosa enzyme (AID 1527;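 further: red hydrolysis product quenches plate fluorescence so inhibitors raise well fluorescence; 0% = enzyme with DMSO and 100% = DMSO without enzyme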)). Details: purified VIM-2, nitrocefin hydrolysis, epi-absorbance fluorescence; at 5.6 µM; hits give high values.

| SMILES | inhibition |
| --- | --- |
| CC(C)(C)NC(=O)CSC(=Nc1ccccc1F)NC#N | -1.17% |
| CCn1c(=N)c(C(=O)NCCCOC)cc2c(=O)n3cccc(C)c3nc21 | 10.5% (active) |
| CN(Cc1ccccn1)Cc1nc(-c2ccc(Cl)cc2)no1 | -2.91% |
| CCCc1ccc(OCCNC(=O)c2ccco2)cc1 | 33.4% (active) |
| Cc1c(OC(C)C(=O)NCC2CCC(C(=O)O)CC2)ccc2c1oc(=O)c1ccccc12 (centres undefined) | 10.8% (active) |
| CC(=O)c1cccc(NC(=O)C2CCCN(S(=O)(=O)c3cccc4nonc34)C2)c1 (centres undefined) | -0.2% |
| COc1cc(CN2CCN(Cc3ccc(C)cc3)CC2)c([N+](=O)[O-])cc1OC | 0.03% |
| Cc1cccc(N2C(=O)c3cccnc3C2=O)c1 | -0.49% |
| CC(=O)Nc1ccccc1Sc1ccc2c3c(cccc13)C(=O)N(c1ccc(C)cc1)C2=O | -3.98% |
| CCSc1nc2sc3c(c2c(=O)[nH]1)CC(C)(C)OC3 | 0.86% |
| CCOc1ccc2[nH]c(C(=O)N/N=C/c3cccc(OC)c3OC)cc2c1 | -0.14% |
| COc1ccccc1NC(=O)C1CCN(C(=O)c2ccc(C(C)(C)C)cc2)CC1 | -0.92% |
| Cc1ccc2cc(/C=N/Nc3ccc(C(=O)O)cc3)c(Cl)nc2c1 | 1.26% |
| CSCC[C@H](NC(=O)OC(C)(C)C)C(=O)N/N=C/c1cc2ccc(C)cc2nc1Cl | 0.5% |
| COc1ccccc1N1CCN(c2nc(C)cc(=O)[nH]2)CC1 | -1.83% |
| CC1CCCCC1NC(=O)/C(C#N)=C/C=C/c1ccccc1[N+](=O)[O-] (centres undefined) | -2.25% |
| CCCc1[nH]nc2c1C(c1ccc(Br)s1)C(C#N)=C(N)O2 (centres undefined) | 8.14% (active) |
| O=C1Nc2ccccc2/C1=C/c1ccnc2ccccc12 | 8.11% (active) |
| CCN(CC)CCN1C(=O)C2C(C(=O)Nc3ccc(Br)cc3)C3C=CC2(O3)C1C(=O)NC1CCCCC1 (centres undefined) | -0.9% |
| O=C(NCCCN1CCOCC1)c1cc2c(s1)CCC2 | -5.51% |

| SMILES | inhibition |
| --- | --- |
| Cc1ccccc1-n1cc(CNC(=O)C2CCC(=O)N(C3CC3)C2)cn1 (centres undefined) | -2.92% |
| COc1ccc2c(c1OC)C(=O)N(c1ccc(O)cc1)C2 | -1.4% |
| COc1ccccc1OCCn1c(SCC(N)=O)nc2ccccc21 | -0.1% |
| CCOc1ccccc1-c1nc(CN2CCC(C(=O)N3CCOCC3)CC2)c(C)o1 | -1.39% |
| CN(C)CCSc1nc(N)c2c3c(sc2n1)COC(C)(C)C3 | 10.3% (active) |
| Cc1cc(NC(=O)c2ccc(F)cc2)ccc1NC(=O)c1ccco1 | -3.06% |
| COc1ccc(C(=O)NCCNc2ccc([N+](=O)[O-])cn2)cc1 | 0.89% |
| O=C(CNC(=O)OCc1ccccc1)Oc1cc2oc(=O)cc(-c3ccccc3)c2cc1Cl | 2.38% |
| Cc1ccc2cc(/C=N/NC(=O)[C@@H]3CCCN3)c(Cl)nc2c1 | 10.3% (active) |
| N#Cc1ccc(S(=O)(=O)NCC(=O)OCC(=O)NCCc2ccccc2)cc1 | -2% |
| Cc1cccc(OCC(=O)NCCCNC(=O)c2ccccn2)c1 | -2.83% |
| COCCNc1ccc(-c2n[nH]c(=O)c3ccccc23)cc1[N+](=O)[O-] | 10.5% (active) |
| COc1ccc(C(=O)C2CCCN(C(=O)c3cc(C)on3)C2)cc1F (centres undefined) | -2.54% |
| Cn1c(-c2sccc2OCc2cccc(C(F)(F)F)c2)n[nH]c1=S | 27% (active) |
| Cc1ccc2nc3n(c(=O)c2c1)CCC3 | -2.8% |
| Cc1ccc2nc(C)c3c(c2c1)N(c1ccccc1)CC3 | 14.6% (active) |
| CCOCCCNc1c(CC)c(C)c(C#N)c2nc3ccccc3n12 | 12.7% (active) |
| Cc1nccc(-c2ccc(-n3c(C)ccc3C)cc2)n1 | -2.42% |
| O=C(O)CCCn1c(=O)c2cccn2c2ccc(F)cc21 | -1.43% |
| O=C1/C(=C/c2cccs2)CCC1C1CCCC1 (centres undefined) | -3.15% |

| SMILES | inhibition |
| --- | --- |
| NS(=O)(=O)c1ccc(NC(=O)COC(=O)c2cc3ccccc3oc2=O)cc1 | 0.95% |
| COc1ccc(-c2nn(C)c(=O)c3ccccc23)cc1CNC(=O)C1CCCCC1 | 8.72% (active) |
| Cc1ccc(Oc2nc(-c3ccccn3)nc3ccccc23)cc1 | -1.45% |
| CC1CC(NC(=O)/C(C#N)=C/c2ccc[nH]2)CC(C)(C)C1 (centres undefined) | -3.17% |
| COc1cccc(NC(=O)C2CCCN(c3ncnc4c3nc3n4CCCCC3)C2)c1 (centres undefined) | -0.06% |
| Cc1ccc(CNC(=O)C2CCCN2S(=O)(=O)c2ccc3c(c2)C(C)(C)C(=O)N3C)cc1 (centres undefined) | -0.78% |
| CCn1c(SCc2cccc(C(=O)O)c2)nnc1-c1ccc(Cl)cc1 | -1.15% |
| COc1cccc2c(O)cc(=O)n(C)c12 | -2.19% |
| Cc1ccc(CNC(=O)c2ccc(CS(=O)Cc3cccc(Cl)c3)o2)cc1 (centres undefined) | -2.03% |
| CCOCCn1c(-c2ccccc2)nc2ccccc21 | -2.42% |
| N#Cc1cc([N+](=O)[O-])ccc1NCC1CCCO1 (centres undefined) | -4.39% |
| Cc1cc(=O)oc2c(C)c(OC(C)C(=O)NC3CCN(Cc4ccccc4)CC3)ccc12 (centres undefined) | 2.37% |
| CC(C)c1ccc2oc(=O)cc(CN3CCN(Cc4ccccc4)CC3)c2c1 | -0.17% |
| Cn1c(C(=O)N2CCC(C(N)=O)CC2)cc2c(=O)n(C)c3ccccc3c21 | 2.96% |
| COc1ccc(CCn2c(=N)c(C(=O)NCc3ccco3)cc3c(=O)n4cccc(C)c4nc32)cc1 | -1.42% |
| COCCNc1cc(NCCOC)c([N+](=O)[O-])cc1[N+](=O)[O-] | -3.48% |
| COCCCNC(=S)NNC(=O)C(O)(c1ccccc1)c1ccccc1 | 2.9% |
| COc1ccc(OCCn2ccnc2C)cc1 | 0.01% |
| CSc1nc2ccccc2c(=O)n1Cc1ccc(F)cc1 | -1.75% |

From PubChem BioAssay AID1527 (The Scripps Research Institute Molecular Screening Center, 2009)
